The results in this text go back to PubChem BioAssay AID588492 (Sanford-Burnham Center for Chemical Genomics, 2011).

The structures appear in SMILES notation. The campaign covered roughly 360,000 compounds. About 2,300 (0.64%) were called active.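 The calls were made as follows: active = compounds giving at least 50% protection of heart cells from peroxide-induced death in the single-dose screen, raw or plate-pattern-corrected value; inactive = the rest.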 The full list was thinned out, with actives kept by preference.

This test is described as follows: cardioprotection against H2O2-induced cell death, primary screen, uHTS, H9c2 cells, ATPLite luminescence (AID 588492).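 Also: 0% = DMSO wells with peroxide and 100% = DMSO wells without peroxide.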 Particulars: H9c2 cardiomyocytes, H2O2 injury protection, 2 h, at 20 µM, hits give high values. (ATP-based viability assays read luminescence as a measure of living cells.)
Regarding `CCOc1ccc(OCC)c(NC(=O)CSc2nnc(Cn3cnc4ccccc43)n2C)c1`, the protection from H2O2 cell death was -3.2% (inactive).

For the compound `CCOC(=O)[C@H]1CCC[C@@H](NS(=O)(=O)c2ccc(NC(C)=O)cc2)C1`, the protection from H2O2 cell death was 3.9% (inactive).

With `CC(=O)NC(c1cccs1)c1cc(Br)c2cccnc2c1O` (stereo not drawn), the protection from H2O2 cell death is 43.4% (inactive).

Regarding `COc1cc(OC)nc(N/N=C(\c2ccccc2)c2ccncc2)n1`, the protection from H2O2 cell death is -2.9% (inactive).

Turning to `O=C(COc1ccccc1F)Nc1nc(-c2ccccn2)cs1`, the protection from H2O2 cell death was 60% (active).

In the case of `COc1ccc2[nH]c(=O)c(CNc3ccc(C)c(C)c3)cc2c1`, the protection from H2O2 cell death was 57.7% (active).

In the case of `COC(=O)c1cc(CNC(=O)CC(C)c2ccccc2)ccc1OC` (stereo not drawn), the protection from H2O2 cell death is 9.7% (inactive).

As to `CSCCC(c1nnnn1Cc1ccccc1)N1CCN(C/C=C/c2ccccc2)CC1` (stereo not drawn), the protection from H2O2 cell death is -2% (inactive).

Take `O=C(Nc1ccccc1)c1cc2ccccc2[nH]1`: the protection from H2O2 cell death is 3.8% (inactive).

For the compound `Cc1cc(C(=O)OCC(=O)NCc2ccco2)c(C)n1-c1ccccc1`, the protection from H2O2 cell death was -1.9% (inactive).

As to `CCOC(=O)CSc1nc(N2CCOCC2)c2c(c1C#N)CC(C(C)C)OC2` (stereo not drawn), the protection from H2O2 cell death is -4% (inactive).

On to `Cc1nonc1OCCn1nnnc1N`, for which the protection from H2O2 cell death is -1.7% (inactive).

As for `CCN(CC)C(=O)Cn1cc(S(=O)(=O)CC(=O)NCc2ccc3c(c2)OCO3)c2ccccc21`, the protection from H2O2 cell death was 2.8% (inactive).

For the compound `COc1ccc(CC(=O)N/N=C(\C)c2ccccn2)cc1`, the protection from H2O2 cell death was 89.5% (active).

On to `CN(Cc1c(F)cccc1Cl)C(=O)COC(=O)Cn1cnc2ccccc2c1=O`, for which the protection from H2O2 cell death is -4% (inactive).

Consider `O=C(c1ccccc1)N1CCN(C(=O)c2cc3nc(-c4ccccc4)cc(C(F)(F)F)n3n2)CC1`, for which the protection from H2O2 cell death was 11.3% (inactive).

On to `CCOC(=O)c1sc(NC(=O)C2CSC3(C)CCC(=O)N23)nc1C` (stereo not drawn), for which the protection from H2O2 cell death was 4% (inactive).

Take `O=C(c1ccncc1)N1CCN(S(=O)(=O)c2cc(C(F)(F)F)cc(C(F)(F)F)c2)CC1`: the protection from H2O2 cell death was -1.3% (inactive).

As for `O=C(NCc1cccs1)C(=O)NCC1OCCCN1S(=O)(=O)c1ccc(F)cc1` (stereo not drawn), the protection from H2O2 cell death was 6% (inactive).

Regarding `CC(=O)Nc1cccc(-c2cc(NC(C)=O)c3ncc(-c4ccccc4)n3c2)c1`, the protection from H2O2 cell death was 57.6% (active).

With `O=C(COC(=O)Cn1[nH]c(=O)c2ccccc2c1=O)Nc1c(Cl)cccc1C(F)(F)F`, the protection from H2O2 cell death is 88.6% (active).

For `Cc1cccn2c(=O)nc(SCC(=O)NCc3ccccc3Cl)nc12`, the protection from H2O2 cell death was -5.6% (inactive).

As for `COC(=O)c1ccc2nc(-c3ccc(Cl)cc3)c(Cc3cccc(F)c3)n2c1`, the protection from H2O2 cell death was -2.7% (inactive).

`COc1ccc(CCNC(=O)CCn2c(=O)c3ccccc3n(CC(=O)NCC3CCCO3)c2=O)cc1OC` (stereo not drawn): the protection from H2O2 cell death was 7.8% (inactive).

As for `COc1ccccc1OCC(=O)Nc1ccccc1C(=O)NC1CC1`, the protection from H2O2 cell death was 4.6% (inactive).

Consider `COc1ccc([C@H]2N[C@]3(CCCN(CC4CCCCC4)C3=O)[C@H]3C(=O)N(C)C(=O)[C@@H]23)cc1`, for which the protection from H2O2 cell death was 5.5% (inactive).

With `COc1ccc(-c2cc(C(=O)N(C)CC(=O)Nc3ccccc3Cl)c3ccccc3n2)cc1OC`, the protection from H2O2 cell death is 49.1% (inactive).

As to `CCOc1ncccc1C(=O)N(CC)CC(=O)Nc1ccc(NC(C)=O)cc1`, the protection from H2O2 cell death is -4.3% (inactive).

On to `O=C(OCCOCn1cc(Br)c(=O)[nH]c1=O)c1ccccc1`, for which the protection from H2O2 cell death is 7.1% (inactive).

In the case of `COc1ccc(S(=O)(=O)N2CCN(CC(=O)NCC3(N4CCOCC4)CCCCC3)CC2)cc1`, the protection from H2O2 cell death is 3% (inactive).

With `COc1ccc(-c2cc(NC=O)c3ncc(-c4cc(OC)c(OC)c(OC)c4)n3c2)c(OC)c1`, the protection from H2O2 cell death was 17.5% (inactive).

For `COc1ccc(C(O)c2nc(-c3ccc4c(c3)OCO4)cs2)cc1` (stereo not drawn), the protection from H2O2 cell death is -5.3% (inactive).

On to `COC(=O)c1noc(C)c1-c1ccnn1C(=O)c1ccc(Cl)cc1`, for which the protection from H2O2 cell death is 3.5% (inactive).

In the case of `Cc1cccc(N(C(=O)c2csnn2)C(C(=O)NCc2ccccc2)c2ccncc2)c1` (stereo not drawn), the protection from H2O2 cell death was 2.2% (inactive).

With `COc1cc(C(C)=O)ccc1OC(C)C(=O)Nc1ccc(S(=O)(=O)N2CCCC2)cc1` (stereo not drawn), the protection from H2O2 cell death was 4.6% (inactive).

On to `C/C(=N\NS(=O)(=O)c1ccccc1)c1c(O)cc(C)oc1=O`, for which the protection from H2O2 cell death is -1% (inactive).

As for `O=C(OCc1cn([C@H]2C[C@H](c3ccccc3)N(C(=O)c3cccs3)C[C@@H]2O)nn1)c1ccccc1`, the protection from H2O2 cell death was -0.9% (inactive).

As for `CCSc1nc(-c2ccc(OC)cc2)cc(-c2ccc(OC)cc2)c1C#N`, the protection from H2O2 cell death is -1% (inactive).

`OCC1(Cc2ccccc2C(F)(F)F)CCN(Cc2cccc3cnccc23)CC1`: the protection from H2O2 cell death was -2.8% (inactive).

For `O=C(CCS(=O)(=O)Cc1ccccc1)Nc1ccc2c(c1)OCCO2`, the protection from H2O2 cell death was 0.6% (inactive).

In the case of `COc1ccc(-n2c(SCC(=O)OC(C)C)nnc2-c2ccccn2)cc1`, the protection from H2O2 cell death is 4% (inactive).

Regarding `COc1ccc2c(c1)C(NS(=O)(=O)OCC(Cl)(Cl)Cl)CCC2` (stereo not drawn), the protection from H2O2 cell death is -4.5% (inactive).

As for `CCCC(=O)NC(Nc1ccccc1OC)C(Cl)(Cl)Cl` (stereo not drawn), the protection from H2O2 cell death is 3% (inactive).

As for `O=C1NC[C@@H](c2ccccc2)OC(=O)[C@H](Cc2ccc(F)cc2)CC/C=C/C[C@H]1CC(=O)N(CCO)Cc1ccccc1`, the protection from H2O2 cell death was 61.8% (active).

For the compound `N#Cc1ccccc1NC(=O)c1cccc(COc2ccc(Cl)cc2Cl)c1`, the protection from H2O2 cell death is -3.6% (inactive).

For `Cc1ccc(S(=O)(=O)N(C)C)cc1NC(=O)CN1c2cccc3cccc(c23)S1(=O)=O`, the protection from H2O2 cell death was 3.5% (inactive).

For `CCOC(=O)CNC(=O)CSc1ccc2nnc(-c3cccnc3)n2n1`, the protection from H2O2 cell death is -2.8% (inactive).

Consider `Cc1c(Cl)c([N+](=O)[O-])nn1Cc1ccc(C(=O)N/N=C\c2cc(Cl)ccc2O)o1`, for which the protection from H2O2 cell death was 67.5% (active).

Consider `Cc1ccccc1NC(=O)COc1cccc2c1CCNC2=O`, for which the protection from H2O2 cell death was 70.7% (active).

Turning to `CCN(CC)c1ccc(S(=O)(=O)N2CCCCC2)cc1NC(=O)C1=COCCO1`, the protection from H2O2 cell death was -3.5% (inactive).

As to `COc1cc(/C=N/NC(=O)c2cccnc2)ccc1OC(=O)c1cccc(Br)c1`, the protection from H2O2 cell death is 27.2% (inactive).

As for `Cc1ccc2nc(-c3ccc(NC(=O)c4cccnc4)cc3)oc2c1`, the protection from H2O2 cell death was 48.1% (inactive).

Consider `Cn1c2c(c(=O)n(C)c1=O)C(c1cccc([N+](=O)[O-])c1)Nc1ccccc1O2` (stereo not drawn), for which the protection from H2O2 cell death was 61.2% (active).

`COc1ccc(C(=O)COC(=O)c2ccc([N+](=O)[O-])s2)cc1OC`: the protection from H2O2 cell death is 61.6% (active).

Regarding `COc1ccc(C(C(=O)NCc2ccccc2)N(Cc2cccs2)C(=O)c2cnccn2)cc1` (stereo not drawn), the protection from H2O2 cell death was 79.8% (active).

In the case of `CCCCCN(C(=O)NC(=O)Nc1ccccc1C)S(C)(=O)=O`, the protection from H2O2 cell death was -4.1% (inactive).

With `COCCNC(=O)/C(C#N)=C/c1cccc(OCc2ccccc2)c1`, the protection from H2O2 cell death is 32.1% (inactive).

`c1ccc(-c2cn3c(n2)CCc2ccc4cccnc4c2-3)cc1`: the protection from H2O2 cell death was 61.6% (active).
